From PubChem BioAssay (NCATS)
Inconclusive results are not listed. Calls of active or inactive are those of the source. The call rests on the fitted dose curve; in most records, active means well fitted inhibition curve with a large enough effect; inconclusive means small, poorly fitted or top-dose-only effect; inactive means no such curve, though single readings can be large or run the other way.

test system: Zika virus NS2B-NS3 protease (unlinked complex); assay: Primary screen GU Rhodamine qHTS for Zika virus inhibitors: Unlinked NS2B-NS3 protease assay (AID 1347159); conditions: Recombinant ZIKV NS2B-NS3 protease, Rhodamine110 substrate fluorescence; series mostly up to 107 µM; activity change, negative = inhibition: at the top concentration; further: nearly all actives have a fitted effect of over 60% in size
Summary of the method: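 Percent inhibition derives from the 15-min fluorescence change (ex 480, em 540 nm), normalized to no-enzyme and no-inhibitor wells. Reactions contained 25 nM NS2B-NS3 complex and 1.5 microM substrate in 10 mM Tris-HCl pH 8.0.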
On the % scale 0 is the no-effect control and ±100 the full control effect; potency means the concentration at half of the fitted maximal effect.

SMILES | activity change, negative = inhibition | Potency
COC(=O)C1=C2Nc3ccccc3C23CCN2CCCC(C(C)O)(C1)C23 (stereo not given) | 10.3% (inactive) | –
C/C(=C\CCC(C)CCO)C(=O)O[C@@H]1[C@@H](O)[C@H](OC2OC=C(C(=O)O)C3CCC(C)(O)C23)O[C@H](CO)[C@H]1O (stereo not given in full) | – | 35.5 µM (active)
CC(=O)c1cc(C(=O)N[C@@H](C)Cn2ccc(-c3ccc(C#N)c(Cl)c3)n2)[nH]n1 | 0% (inactive) | –
Cc1cc2c(F)c(Oc3ncnn4cc(OCC(C)O)c(C)c34)ccc2[nH]1 (stereo not given) | 3.13% (inactive) | –
CC(O)c1cc(C(=O)N[C@@H](C)Cn2ccc(-c3ccc(C#N)c(Cl)c3)n2)n[nH]1 (stereo not given in full) | 9.93% (inactive) | –
C[C@@]1(O)[C@H](O)[C@@H](CO)O[C@H]1n1ccc(N)nc1=O | -12.6% (inactive) | –
CCN(CC)CCN(Cc1ccc(-c2ccc(C(F)(F)F)cc2)cc1)C(=O)Cn1c(SCc2ccc(F)cc2)nc(=O)c2c1CCC2 | 94.2% (inactive) | –
CCO[C@@H]1OC(=O)C[C@@H]1NC(=O)[C@@H]1CCCN1C(=O)[C@@H](NC(=O)c1ccc(N)c(Cl)c1)C(C)(C)C | -3% (inactive) | –
COC(=O)c1ccccc1O[C@@H]1O[C@H](CO)[C@@H](O)[C@H](O)[C@H]1O[C@@H]1O[C@@H](C)[C@H](O)[C@@H](O)[C@H]1O | -6.01% [at 57.1 µM] (inactive) | –
O=C1NC2CCc3nc4ccccc4c(=O)n3C2=Nc2ccccc21 (stereo not given) | 5.46% (inactive) | –

test system: Zika virus NS2B-NS3 protease (linked construct); assay: Primary screen NINDS Rhodamine qHTS for Zika virus inhibitors (AID 1347160); conditions: purified NS2B-NS3 protease, Rhodamine110 substrate fluorescence; series mostly up to 57.1 µM; activity change, negative = inhibition: at the top concentration; further: nearly all actives have a fitted effect of over 55% in size
Summary of the method: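 In 10 mM Tris-HCl pH 8.0 containing 0.01% Tween 20, linked NS2B-NS3 protease (25 nM final) is exposed to test compounds for 15 min. Cleavage of 1.5 microM Rhodamine110 substrate is tracked by fluorescence over 15 min.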

SMILES | activity change, negative = inhibition | outcome | Potency
C=C(C)C(=O)OC1CC2(C)OC(=CC2=O)C(=C)CC2OC(=O)C(COC)C12 (stereo not given) | -6.82% [at 33.1 µM] (inactive) | – | –
CC1CC[C@]2(C(=O)O)CC[C@]3(C(=O)O)C(=CCC4[C@@]5(C)CC[C@H](OC6OC(C)C(O)C(OC7OC(CO)C(O)C(O)C7O)C6O)C(C)(C)C5CC[C@]43C)C2C1C (stereo not given in full) | -27.6% [at 15.1 µM] (inactive) | – | –
C=C(C(=O)O)C1CC2=C(C)CCCC2(C)C[C@@H]1O (stereo not given in full) | -13.5% (inactive) | – | –
Cc1cnc(Nc2ccc(F)cc2Cl)nc1-c1c[nH]c(C(=O)NC(CO)c2cccc(Cl)c2)c1 (stereo not given) | – | inactive | –
CC(=O)OC1/C(C)=C/C(=O)C(OC(C)=O)C(C)(C)/C=C/C(C)C(=O)C2(OC(C)=O)CC(C)C(OC(=O)c3ccccc3)C12 (stereo not given) | -0.121% [at 15.1 µM] (inactive) | – | –
COc1cc([C@H]2c3cc(O)c(OC)cc3C[C@@H](CO[C@@H]3O[C@H](CO)[C@@H](O)[C@H](O)[C@H]3O)[C@@H]2CO)ccc1O | -12.8% [at 33.1 µM] (inactive) | – | –
C=C[C@H]1[C@H](O[C@@H]2O[C@H](CO)[C@@H](O)[C@H](O)[C@H]2O)OC=C(C(=O)OC)[C@H]1CCOC(=O)c1cc(O)c(O)c(O)c1 | – | – | 8.91 µM (active)
N[C@H]1Cc2ccccc2N(O)C1=O | – | inactive | –
CC1(C)CCCC2(C)C=C(C(=O)O)C(O)CC12 (stereo not given) | 14.2% (inactive) | – | –
CC1=CCC2C(C)(C)CCC[C@]2(C)[C@@]12CC[C@](C)(CC(=O)O)O2 (stereo not given in full) | -3.57% [at 33.1 µM] (inactive) | – | –
CO[C@H]1C[C@@H]2CC[C@@H](C)[C@@](O)(O2)C(=O)C(=O)N2CCCC[C@H]2C(=O)O[C@H]([C@H](C)C[C@@H]2CC[C@@H](OP(C)(C)=O)[C@H](OC)C2)CC(=O)[C@H](C)/C=C(\C)[C@@H](O)[C@@H](OC)C(=O)[C@H](C)C[C@H](C)/C=C/C=C/C=C/1C | -15.9% [at 33.1 µM] (inactive) | – | –
C=C1C[C@]23C[C@H]1CC[C@H]2[C@]1(C)CCC[C@@](C)(C(=O)O)[C@H]1[C@@H]3C(=O)O | -25.9% [at 33.1 µM] (inactive) | – | –
C=CC(C)(O)CC[C@H]1C(=C)CCC2[C@](C)(C(=O)O)CCC[C@@]21C (stereo not given in full) | -4.74% [at 33.1 µM] (inactive) | – | –
C/C=C/c1ccc2c(c1)[C@@H](C)[C@H](c1ccc(O)cc1)O2 | 2.87% (inactive) | – | –
CN[C@H](CC(C)C)C(=O)N[C@H]1C(=O)N[C@@H](CC(N)=O)C(=O)N[C@H]2C(=O)N[C@H]3C(=O)N[C@H](C(=O)N[C@H](C(=O)O)c4cc(O)cc(O)c4-c4cc3ccc4O)[C@H](O[C@H]3C[C@](C)(N)[C@@H](O)[C@H](C)O3)c3ccc(c(Cl)c3)Oc3cc2cc(c3O[C@@H]2O[C@H](CO)[C@@H](O)[C@H](O)[C@H]2O[C@H]2C[C@](C)(NCc3ccc(-c4ccc(Cl)cc4)cc3)[C@@H](O)[C@H](C)O2)Oc2ccc(cc2Cl)[C@H]1O | 190% [at 15.1 µM] (inactive) | – | –
CC1=CC(=O)C2C(C)(C)CCC[C@]2(C)[C@H]1CO (stereo not given in full) | -0.303% (inactive) | – | –
COc1cc2c(cc1OC)N1C(=O)C[C@]34C=CCN5CC[C@@H]2[C@@H](CC3)[C@]514 | -17.9% [at 33.1 µM] (inactive) | – | –
CC(C)(C#N)c1ccc(N2C(=O)OCc3cnc4ccc(-c5cnc6ccccc6c5)cc4c32)cc1 | 6.42% (inactive) | – | –
COC(=O)C1=C2Nc3ccccc3C23CCN2CCCC(C(C)O)(C1)C23 (stereo not given) | – | inactive [at 33.1 µM] | –
CCc1cccc(CC)c1NC(=O)c1nn(C)c2c1CCc1cnc(Nc3ccc(C(=O)NC4CCN(C)CC4)cc3OC(F)(F)F)nc1-2 | – | inactive [at 33.1 µM] | –
